# Compound activity: PubChem, National Center for Advancing Translational Sciences (NCATS)
# Only some compounds are listed: those with a hit (about 3.6% of all), similar ones and a draw of the others.
# VDR inhibitor: Inhibitors of the vitamin D receptor (VDR): qHTS. VDR-SRC2-3 peptide fluorescence polarization, 2 h. actives 0.93% (n = 400,000). AID 504847, 2011. Potency, µM, for the others: max response, negative = inhibition, actives largely listed as inhibitors; also: potency is read from the fitted curve at half-maximal effect; % is scaled to controls: 0 for no effect and ±100 for the full control effect
#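 Two reagent solutions held at 4 deg C in the dark were dispensed, compounds pinned at 23 nl, and the mixture incubated 2 h at room temperature. Read-out: fluorescence polarization of VDR–SRC2-3 peptide binding.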
# Rango dissoc inh: qHTS Assay for Inhibitors of RanGTP induced Rango (Ran-regulated importin-beta cargo) - Importin beta complex dissociation; actives 0.071% (n = 340,000); Biochemical FRET Rango-importin beta, RanGTP-induced dissociation; Snurportin-1 (Homo sapiens) + GTP-binding nuclear protein Ran (Homo sapiens) + Importin …; Potency, µM (highest dose often 46.1 µM), inactives show at the top dose activity change, negative = inhibition; calls by dose curve; also: potency is read from the fitted curve at half-maximal effect; % of control where 0% means no effect; nearly all actives have a fitted effect of over 45% in size
#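 Quantitative HTS using a FRET biosensor: 0.1 uM Rango, 0.25 uM importin beta, 0.6 uM Ran, 2 mM GTP, 0.2 uM RCC1 final, PBS with DTT, Tween-20 and BSA. Post-read taken 45 min after Ran addition.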
# PLK1 PBD inh: qHTS for Inhibitors of PLK1-PDB (polo-like kinase 1 - polo-box domain): Primary Screen; Serine/threonine-protein kinase PLK1 (Homo sapiens), P53350; Plk1 PBD binding of FITC phosphopeptide, fluorescence polarization; Potency, µM, for the others: max response, negative = inhibition, hits mostly inhibitors; actives 2.8% (n = 360,000); AID 720504, 2013; also: potency is read from the fitted curve at half-maximal effect; series mostly up to about 57 µM; % is scaled to controls: 0 for no effect and ±100 for the full control effect; nearly all actives have a fitted effect of over 65% in size
# GCN5L2 inh: qHTS Assay for Inhibitors of GCN5L2 | Potency, µM (series often up to 58.9 µM), for inactives: top-dose activity change, negative = inhibition, actives largely listed as inhibitors | Histone acetyltransferase KAT2A (Homo sapiens), Q92830 | actives 0.21% (n = 390,000) | GCN5L2 HAT assay, ThioGlo1 CoA-SH fluorescence | AID 504327, 2011; also: potency is read from the fitted curve at half-maximal effect; % is scaled to controls: 0 for no effect and ±100 for the full control effect
# Target sequence (Q92830 whole entry, looked up): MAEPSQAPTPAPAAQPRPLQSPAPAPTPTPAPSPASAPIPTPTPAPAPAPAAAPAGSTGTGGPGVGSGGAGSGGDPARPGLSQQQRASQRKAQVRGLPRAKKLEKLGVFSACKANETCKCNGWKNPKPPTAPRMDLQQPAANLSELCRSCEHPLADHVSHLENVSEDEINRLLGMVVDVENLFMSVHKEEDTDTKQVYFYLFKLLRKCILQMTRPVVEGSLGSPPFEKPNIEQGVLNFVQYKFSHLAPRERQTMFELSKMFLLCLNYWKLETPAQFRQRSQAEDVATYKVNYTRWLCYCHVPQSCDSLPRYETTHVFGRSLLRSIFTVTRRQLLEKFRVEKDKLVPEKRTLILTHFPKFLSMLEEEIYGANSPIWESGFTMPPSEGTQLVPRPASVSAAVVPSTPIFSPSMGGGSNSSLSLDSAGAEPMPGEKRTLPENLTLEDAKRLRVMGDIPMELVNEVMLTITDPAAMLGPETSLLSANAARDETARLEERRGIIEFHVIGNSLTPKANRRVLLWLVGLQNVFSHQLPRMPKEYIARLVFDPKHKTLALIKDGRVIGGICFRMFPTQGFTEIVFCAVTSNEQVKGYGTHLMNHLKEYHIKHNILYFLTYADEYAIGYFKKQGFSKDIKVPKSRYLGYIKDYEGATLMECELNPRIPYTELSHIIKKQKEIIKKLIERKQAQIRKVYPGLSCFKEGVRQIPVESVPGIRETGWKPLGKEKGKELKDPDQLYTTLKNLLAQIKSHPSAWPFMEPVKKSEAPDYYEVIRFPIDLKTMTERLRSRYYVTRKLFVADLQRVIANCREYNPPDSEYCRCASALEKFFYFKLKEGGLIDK
#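 Compounds, pin-transferred from DMSO stocks, meet 20nM GCN5L2 for 15 min before the reaction begins with H3(1-25) peptide (75uM) and acetyl-CoA (70uM). Thiol-reactive ThioGlo1 reports CoA release over 20 min at room temperature.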
# Rango-impB inh: qHTS Assay for Inhibitors of Rango (Ran-regulated importin-beta cargo) - Importin beta complex formation | Importin subunit beta-1 (Homo sapiens), Q14974 | Rango CFP/YFP FRET sensor + importin beta, 45 min | Potency, µM (series often up to 92.2 µM), for the others: at the top dose inhibition of complex formation | actives 0.031% (n = 340,000) | AID 540263, 2011; calls by dose curve;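 also: potency is read from the fitted curve at half-maximal effect; 0% = DMSO wells and 100% = buffer wells lacking importin beta; nearly all actives have a fitted effect of over 15% in size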
#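 FRET biosensor Rango (snurportin 1 IBB between N-terminal EYFP and C-terminal Cerulean), 50 nM in PBS/1 mM DTT/0.02% Tween-20/0.1% BSA, preincubated 5 min RT with compound; 0.125 microM importin beta added, 45 min RT, CFP/YFP FRET ratio read.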
# PI5P4Ka inh: qHTS for Inhibitors of phosphatidylinositol 5-phosphate 4-kinase (PI5P4K); Phosphatidylinositol 5-phosphate 4-kinase type-2 alpha (Homo sapiens), P48426; PI5P4Kalpha enzyme, ADP-Glo luminescence, 60 min; hits give low values; max response, %; actives 1.2% (n = 330,000); AID 652105, 2013; active = max response of -50% or lower; inconclusive = between -30% and -50%; inactive = -30% or higher; also: value at the top dose of about 77 µM; % is scaled to controls: 0 for no effect and ±100 for the full control effect
#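 Quantitative HTS of the MLSMR library against PI5P4Kalpha with substrate. ATP added last at 5 microM final; room temperature, 60 minutes. Remaining ATP depleted, ADP converted and read as luminescence.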
# * = called active by the depositor; ? = inconclusive; / = not tested or not shown. Unless noted, calls follow the shape of the dose curve; as a rule, active = well fitted curve in the direction sought with a large enough effect; inconclusive = small, poorly fitted or top-dose-only effect, or another doubt; inactive = no such curve, though single readings can be large; an effect the other way counts as inactive or inconclusive.
SMILES,VDR inhibitor,Rango dissoc inh,PLK1 PBD inh,GCN5L2 inh,Rango-impB inh,PI5P4Ka inh
CCOCc1nnc(NC(=O)c2cc(C(=O)OC)cc([N+](=O)[O-])c2)s1,-5%,0%,27µM*,-2%,?,-25
CN(C(=O)CSc1cn(CC(=O)N2CCOCC2)c2ccccc12)c1ccccc1,?,26%,12µM*,0%,-1%,-21
O=C(NCC(=O)N(c1ccc2c(c1)OCO2)C(C(=O)NC1CCCC1)c1ccncc1)c1ccco1 (stereo not drawn),-21%,-21%,2.7µM*,-1%,2%,?
COc1ccc(-c2cc(=O)oc3c(C)c(OCC(=O)N[C@@H](Cc4ccc(O)cc4)C(=O)O)ccc23)cc1,-24%,0%,-8%,-9%,-2%,-4
O=C(NNC(=O)C1[C@H]2CCCC[C@@H]12)Nc1cccc2ccccc12 (stereo partly drawn),6%,-1%,0%,25µM*,-2%,-1
CCCCNc1c2c3c(cccc3n(C)c1=O)C(=O)c1ccccc1-2,1%,?,2.4µM*,-11%,?,/
O=C(Nc1ccc(F)c(Cl)c1)NC1CC1,10%,6%,-5%,3%,0%,-9
Cc1[nH]n(-c2ccccc2)c(=O)c1/C=N/c1nn[nH]n1,-18%,-15%,24µM*,?,-4%,8
NS(=O)(=O)c1ccc(NC(=S)NCCc2ccccc2)cc1,-19%,-15%,6.7µM*,-1%,1%,-11
CC(=O)c1cccc(NC(=O)/C(=C\c2cccnc2)NC(=O)c2ccccc2)c1,0%,12%,-1%,1%,-2%,-7
O=C(CNC(=O)C1CCCCC1)OCC(=O)c1ccccc1,-19%,/,/,/,/,/
O=C(Cc1ccccc1)NCC(=O)Nc1cc(Cl)ccc1Cl,?,-2%,27µM*,-9%,-2%,1
Cn1ccnc1Sc1cc(NCCCO)c([N+](=O)[O-])c2nonc12,20µM*,1%,3µM*,-2%,-5%,-2
CCOC(=O)/C(=C/c1ccc(OC(=O)c2ccncc2)cc1)C(C)=O,?,8%,?,-12%,0%,4
CC(C)(C)NCC(O)COCc1ccc(Cl)cc1 (stereo not drawn),-18%,-13%,24µM*,-5%,0%,-12
CN(C)S(=O)(=O)c1ccc(C(=O)NCCSc2c(-c3ccc(Br)cc3)[nH]c3ccccc23)cc1,-18%,/,/,2%,/,/
Cc1ccc2cccc(NC(=O)COc3ccccc3[N+](=O)[O-])c2n1,14%,/,/,-4%,/,/
O=C1OC2(c3ccc(O)cc3Oc3cc(O)ccc32)c2ccccc21,-1%,/,/,?,/,/
c1ccc(C2NCCc3ccccc32)cc1 (stereo not drawn),?,0%,27µM*,-5%,0%,1
COc1ccc(CCNC(=O)c2cc(-c3ccccc3O)n[nH]2)cc1OC,-1%,3%,-2%,-1%,0%,-1
COC(=O)c1c(NC(=O)COC(=O)c2ccc(NC(=O)CC#N)cc2)sc2c1CCCCC2,7%,-19%,-14%,21%,?,-62*
CCOC(=O)c1scc(-c2ccccc2)c1S(=O)(=O)Nc1ccc(N(C)C)cc1,20µM*,/,/,-2%,/,/
CC1CCN(C(=O)/C(=C/c2ccccc2Cl)c2ccccc2)CC1,-1%,-1%,-25%,-8%,0%,3
C=CCOc1ccc(/C=C(\C#N)C(=O)Nc2ccccn2)cc1,7%,26µM*,-7%,-8%,?,0
CC(C)(C)NC(=O)C(c1ccncc1)N(C(=O)C1CSC(=O)C1)c1ccccc1 (stereo not drawn),-22%,-19%,2%,-5%,-1%,-3
SMILES,VDR inhibitor,Rango dissoc inh,PLK1 PBD inh,GCN5L2 inh,Rango-impB inh,PI5P4Ka inh
Cc1cc(N2CCCCC2)nc(SCC(=O)c2ccccc2)n1,-14%,8%,-12%,2%,0%,0
COc1ccc(Cc2nn3c(Cn4nnc5ccccc54)nnc3s2)cc1,?,-3%,21µM*,-7%,0%,?
CCC1S/C(=N/C(=O)NC2CCCCC2)NC1=O (stereo not drawn),-1%,5%,2%,-2%,-5%,-1
Cc1nn(-c2ccccc2)c(N)c1Sc1ccc([N+](=O)[O-])cc1,?,4%,12µM*,?,-2%,-16
CCOC(=O)c1nn(-c2ccc(C)c(C)c2)c(=O)c2c(N)scc12,8%,6%,17µM*,?,0%,1
COc1ccc(C(=S)N2CCOCC2)cc1OC(=O)c1ccc([N+](=O)[O-])cc1,?,14%,17µM*,-17%,4%,-20
COc1ccc(N2CCN(C(=O)c3ccc(N(C)S(=O)(=O)c4ccc(C)cc4)cc3)CC2)cc1,-6%,-6%,-9%,-10%,-1%,-6
COCCNC(=O)CN(Cc1ccc2c(c1)OCO2)C(=O)CCC(=O)Nc1nccs1,?,0%,3.4µM*,-20%,-2%,?
CCCCOc1c(Br)cc(/C=N/O)cc1OCC,-3%,-1%,0%,-13%,4%,23
CCOC(=O)c1c(C)oc2ccc(OCc3cc(C(=O)OC)oc3C)cc12,-19%,-2%,27µM*,-8%,0%,-1
Nc1ccc(Nc2ccccc2)c(S(=O)(=O)O)c1,9%,-6%,-28%,-17%,-1%,-25
COC(=O)c1cc2sccc2n1Cc1ccc(F)cc1Cl,-10%,/,/,-2%,/,/
CCOc1ccc(C(=O)NCCCCNC(=O)c2ccc(OCC)cc2)cc1,-11%,2%,-15%,35µM*,1%,2
